Shown are actives, neighbours in structure and some others; about 12% of the full set was active somewhere.
BAZ2B inh = qHTS Assay for Inhibitors of BAZ2B | AlphaScreen BAZ2B-H3K14Ac peptide displacement | Potency, µM (series often up to 114 µM), without a hit: at the highest dose activity change, negative = inhibition, most hits filed as inhibitors | hit rate 4.4% among 360,000; further: on the % scale 0 is the no-effect control and ±100 the full control effect; nearly all actives have a fitted effect of over 60% in size
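In this displacement format the biotinylated H3(5-23) peptide acetylated at Lys14 serves as ligand at 50 nM, with BAZ2B at 50 nM in PBS pH 7.4 containing 0.01% Tween-20. Donor and acceptor beads are 10 ug/mL final.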
HP1b binding inh = HTS for Inhibitors of HP1-beta Chromodomain Interactions with Methylated Histone Tails. AlphaScreen HP1-beta / biotin-H3K9me3 peptide binding. Potency, µM (top dose mostly 114 µM), inactives show at the top dose activity change, negative = inhibition, hits mostly inhibitors. hit rate 0.56% among 390,000; further: nearly all actives have a fitted effect of over 70% in size
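Compound inhibition of the preformed complex between 50 nM HP1-beta and 50 nM biotinylated H3K9me3 peptide was read by AlphaScreen. Buffer was PBS pH 7.4 with 0.01% Tween-20. Incubations ran 30 min at room temperature, with 10 ug/mL donor/acceptor beads.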
Sfp inh = qHTS Assay for Inhibitors of Bacillus subtilis Sfp phosphopantetheinyl transferase (PPTase). 4'-phosphopantetheinyl transferase ffp (Bacillus subtilis), Q9F4F7. Biochemical Sfp PPTase activity, qHTS. Potency, µM, without a hit: largest response in the series, negative = inhibition, usual class: inhibitors. hit rate 3.5% among 310,000;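 further: the enzyme is Sfp with the accession as filed and its product quenches rhodamine fluorescence; 0% = enzyme reaction without inhibitor and -100% = no enzyme wells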
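After 15 min at room temperature with compound, 15 nM Sfp received 5 uM rhodamine-CoA plus 12.5 uM BHQ-2-ybbR (50 mM Hepes pH 7.6, 10 mM MgCl2). Rate came from the fluorescence difference over 30 min, ex 525/em 598 nm.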
JMJD2A Tudor inh = qHTS Assay for Inhibitors of JMJD2A-Tudor Domain. Lysine-specific demethylase 4A (Homo sapiens), O75164. Potency, µM (highest dose often 114 µM), without a hit: at the top dose activity change, negative = inhibition, actives largely listed as inhibitors. hit rate 4.4% among 390,000. AlphaScreen JMJD2A-Tudor / H3K4me3 peptide binding. AID 504339, 2011; further: on the % scale 0 is the no-effect control and ±100 the full control effect; nearly all actives have a fitted effect of over 50% in size
G9a inh = qHTS Assay for Inhibitors of Histone Lysine Methyltransferase G9a | AID 504332, 2011 | hit rate 8.8% among 350,000 | Potency, µM (highest dose often 102 µM), for the others: at the highest dose activity, negative = inhibition, usual class: inhibitors | G9a H3K9 monomethylation, AlphaScreen, 2 h; further: on the % scale 0 is the no-effect control and ±100 the full control effect; nearly all actives have a fitted effect of over 75% in size
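Quantitative HTS format: methyltransferase activity on a biotin-tagged H3K9 peptide is measured by AlphaScreen, using a rabbit anti-monomethyl-H3K9 antibody with streptavidin donor and anti-IgG acceptor beads. Final levels are 20 nM enzyme, 500 nM peptide, 20 uM SAM; 2 h RT.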
* = called active by the depositor; ? = inconclusive; / = not tested or not shown; [ ] = dose if it differs, or a comment. The call rests on the fitted dose curve; in most records, active means well fitted curve in the direction sought with a large enough effect; inconclusive means small, poorly fitted or top-dose-only effect, or another doubt; inactive means no such curve, though single readings can be large; an effect the other way counts as inactive or inconclusive. Potency means the concentration at half of the fitted maximal effect.

SMILES	BAZ2B inh	HP1b binding inh	Sfp inh	JMJD2A Tudor inh	G9a inh
COc1ccccc1CNc1nc(-c2ccco2)nn1C(=O)c1cc(OC)c(OC)c(OC)c1	-38%	11%	/	-24%	?
COc1ccc(C(=O)NC(=S)N2CCN(C)CC2)cc1Br	-26%	29%	-14%	-7%	45µM*
COc1ccc(/C=C2\SC(=O)N(CC(=O)NCCCn3ccnc3)C2=O)cc1	?	30%	2%	-34%	/
COc1ccc(CCN2CC(C(=O)N(C)Cc3ccc4nsnc4c3)CCC2=O)cc1 (stereo not drawn)	-13%	35%	22%	-8%	57%
Cc1ccc(S(=O)(=O)c2nc(-c3ccccc3)oc2NCc2cccnc2)cc1	?	57%	-21%	?	50µM*
CCCCNc1nc2c(S(=O)(=O)c3ccc(C)cc3)nnn2c2ccsc12	-24%	18%	/	-20%	-3%[59 µM]
Cc1cccc(S(=O)(=O)c2cn(Cc3ccccc3)c3cc(N4CCC(C)CC4)c(F)cc3c2=O)c1	10%	12%	/	-5%	-1%[59 µM]
Cc1ccc(CSc2nnc(-c3ccncc3)n2C)cc1	?	47%	7%	89µM*	-10%
CCCCn1cc(S(=O)(=O)c2ccccc2)c(=O)c2cc(F)c(N3CCN(CCC)CC3)cc21	3%	35%	/	-1%	0%[59 µM]
CCOC(=O)c1c(NC(=O)Cc2ccccc2)sc2c1CCN(CC)C2	-7%	13%	5%	-23%	/
Cc1cccc(Oc2ccc(NC(=O)CCC(=O)OCC(=O)c3ccc(Br)cc3)cc2)c1C	-1%	5%	/	-18%	-33%[59 µM]
O=C(O)c1ccccc1-c1nc2cc(Cl)ccc2c(=O)n1O	79µM*	4%	18%	-10%	2%
COc1ccc(C2=NOC(Cn3nc(C(=O)NCc4ccccc4OC)cc3-c3ccccc3)C2)cc1 (stereo not drawn)	-4%	12%	/	-17%	-7%[2.33 µM]
CCOc1ccc(NC(=O)CSc2nc3ccccc3c(=O)n2CCC(=O)NC2CCCCC2)cc1	0%	30%	/	-13%	14%[59 µM]
CC(=O)N1c2ccccc2NC2=C(C(=O)CCC2)C1c1ccco1 (stereo not drawn)	?	4%	25µM*	-13%	?
CC(C)CCC(C(=O)NC(C)c1ccccc1)C(=O)NC(C)c1ccccc1 (stereo not drawn)	?	-19%	15%	22µM*	-9%
Cc1ccsc1C(=O)OCC(=O)NC1CCCCC1C (stereo not drawn)	-4%	25%	/	-5%	-2%[59 µM]
CC(C)CCNc1c(-c2cccs2)nc2ccccn12	-30%	24%	-4%	-14%	45µM*
C=CCNc1nc(-c2ccccn2)nnc1-c1ccccc1	0.89µM*	46%	?	35µM*	47%
COc1ccc(-n2c(C)c([N+](=O)[O-])c3ccc(O)c(CN4CCCCC4)c32)cc1	?	?	-19%	?	25µM*
NS(=O)(=O)c1ccc(N=C2C(=O)Nc3ccccc32)cc1	-10%	70%	7%	-12%	/
Cc1ccc(C)c(NC(=O)c2cc(S(=O)(=O)N3CCN(c4cccc(Cl)c4)CC3)ccc2F)c1	3%	6%	/	-27%	2%[59 µM]
O=C(CS(=O)(=O)c1cn(CC(=O)N2CCOCC2)c2ccccc12)NCc1ccc(F)cc1	3%	24%	7%	-6%	?
